Compounds with a hit are over-represented: about 17% of the library has one in this group of screens.
TDP1 block: inhibitors of human tyrosyl-DNA phosphodiesterase TDP1. Q9NUW8. recombinant TDP1, AlphaScreen DNA substrate cleavage. Potency, µM (highest dose often 130 µM), without a hit: at the top dose activity change, negative = inhibition, hits mostly inhibitors. 350,000 compounds, 0.28% hits. AID 485290; also: % is scaled to controls: 0 for no effect and ±100 for the full control effect; nearly all actives have a fitted effect of over 40% in size
Target sequence (Q9NUW8 whole entry, looked up): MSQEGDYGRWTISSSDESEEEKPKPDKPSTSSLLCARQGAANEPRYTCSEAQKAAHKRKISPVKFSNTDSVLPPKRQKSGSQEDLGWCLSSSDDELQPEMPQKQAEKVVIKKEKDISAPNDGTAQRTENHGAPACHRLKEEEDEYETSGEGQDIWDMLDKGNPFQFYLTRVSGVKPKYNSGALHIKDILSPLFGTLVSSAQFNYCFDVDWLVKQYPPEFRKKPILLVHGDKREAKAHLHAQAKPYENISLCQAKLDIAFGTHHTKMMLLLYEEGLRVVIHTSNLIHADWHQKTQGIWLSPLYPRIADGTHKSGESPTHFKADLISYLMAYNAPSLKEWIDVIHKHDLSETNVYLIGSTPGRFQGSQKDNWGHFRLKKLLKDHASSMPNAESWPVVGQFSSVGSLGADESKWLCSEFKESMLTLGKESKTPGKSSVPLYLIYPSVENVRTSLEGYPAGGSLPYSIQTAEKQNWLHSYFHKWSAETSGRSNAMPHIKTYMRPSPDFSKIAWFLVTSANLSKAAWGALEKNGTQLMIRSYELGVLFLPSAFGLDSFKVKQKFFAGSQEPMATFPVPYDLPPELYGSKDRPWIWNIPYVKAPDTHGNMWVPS
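Recombinant E. coli-expressed Tdp1 (1 nM) preincubated with compound 15 min at RT, then 5'-biotin/3'-phosphotyrosine-FITC DNA substrate (15 nM) added for 5 min. AlphaScreen beads (10 ug/ml) added, 10 min RT; tyrosine-FITC cleavage read as signal loss.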
TDP1 cell CPT: DT40-hTDP1 cell growth loss with CPT; chicken DT40 Tdp1-/-;hTDP1 cells + 20 nM CPT, ATP luminescence, 48 h; 420,000 compounds, 12% hits; Potency, µM (highest dose often 46.2 µM), for the others: at the highest dose activity change, negative = growth inhibition, most hits filed as inhibitors; also: % is scaled to controls: 0 for no effect and ±100 for the full control effect; nearly all actives have a fitted effect of over 55% in size
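Chicken DT40 Tdp1-/- cells stably complemented with human TDP1 were seeded at 400 cells/well in medium containing 20 nM camptothecin, exposed to pin-transferred compounds, and grown at 37 °C for at least 48 hr. Viability was read as ATP luminescence.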
ClpP mod: qHTS Assay for Activators of ClpP; ATP-dependent Clp protease proteolytic subunit (Bacillus subtilis (strain 168)), P80244; purified B. subtilis ClpP, FRET peptide cleavage, 20 min; Potency, µM (highest dose often 57.5 µM), without a hit: at the highest dose activity change, negative = active; 340,000 compounds, 1.9% hits; AID 651965, 2013; active = well fitted falling curve with a large enough effect; inconclusive = small, poorly fitted or top-dose-only effect; inactive = no such curve, though single readings can be large or run the other way; also: the source files actives as falling curves though it sought activators and does not explain the sign; nearly all actives have a fitted effect of over 65% in size
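ClpP 10 microg/mL final, pH 8 Tris/KCl buffer with BSA, glycerol, Tween-20; compound pinned in; FRET-FV substrate; RT 20 min; Ex320/Em430; ΔFRET vs ADEP 5.8 microM, DMSO, no enzyme.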
TDP1 cell noCPT: qHTS for Inhibitors of human tyrosyl-DNA phosphodiesterase 1 (TDP1): qHTS in cells in absence of CPT; 420,000 compounds, 15% hits; Potency, µM (highest dose often 46.2 µM), for inactives: top-dose activity change, negative = growth inhibition, usual class: inhibitors; AID 686978, 2013; DT40 Tdp1-/- hTDP1 cells, no CPT, ATP luminescence, 48 h; also: % is scaled to controls: 0 for no effect and ±100 for the full control effect; nearly all actives have a fitted effect of over 55% in size
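Cells were dispensed at 400 per well, compounds added by pin tool, plates incubated ≥48 hr at 37 °C, then CellTiter-Glo added for 30 min at room temperature before luminescence reading. Line: DT40 Tdp1-/- complemented with hTDP1; camptothecin omitted.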
* marks the source's active call; other numbers are inactive results; [ ] = remark or other dose. Unless noted, calls follow the shape of the dose curve; as a rule, active = well fitted curve in the direction sought with a large enough effect; inconclusive = small, poorly fitted or top-dose-only effect, or another doubt; inactive = no such curve, though single readings can be large; an effect the other way counts as inactive or inconclusive. Potency is read from the fitted curve at half-maximal effect.

`COCCn1c(=S)[nH]c2cc(C(=O)N3CCN(Cc4ccccc4)CC3)ccc2c1=O` gave TDP1 cell CPT -26%, ClpP mod -4% and TDP1 cell noCPT inconclusive.
`CCCCC1CCC(C(=O)N(CCC(C)C)c2c(N)n(CCCC)c(=O)[nH]c2=O)CC1` (stereo not drawn) gave TDP1 cell CPT inconclusive, ClpP mod -2% and TDP1 cell noCPT inconclusive.
`O=C(O)CCc1ccc(-c2ccc(Cl)cc2)n1-c1cccc(C(F)(F)F)c1` gave TDP1 cell CPT -2%, ClpP mod -4% and TDP1 cell noCPT -14%.
CCOC(=O)c1sc(NC(=S)NC(=O)c2ccccc2Cl)c(C(=O)OCC)c1C was read as TDP1 block 0%, TDP1 cell CPT inconclusive, ClpP mod 0% and TDP1 cell noCPT 26µM*.
Screening COCOCCn1cc(CN2CCS(=O)(=O)N(Cc3ccc(-c4ccncc4)cc3)C(CC(C)C)C2=O)nn1 (stereo not drawn) returned TDP1 cell CPT 23µM*, ClpP mod -10% and TDP1 cell noCPT inconclusive.
For COc1ccccc1OCC(O)Cn1c(Br)nc2c1c(=O)[nH]c(=O)n2C (stereo not drawn) the results were TDP1 block 4%, TDP1 cell CPT inconclusive, ClpP mod -1% and TDP1 cell noCPT 15µM*.
CCC(SC1=N/C(=C/c2ccccc2OC)C(=O)N1c1ccccc1)C(=O)Nc1cc(C)on1 (stereo not drawn) was read as TDP1 block 4%, TDP1 cell CPT 12µM*, ClpP mod -4% and TDP1 cell noCPT 8.2µM*.
Screening Cc1ccc(NS(=O)(=O)c2cc3c(cc2-c2ccccc2)NC(=O)CO3)cc1C returned TDP1 block 0%.
`CC(C)C[C@H]1CN=C(N(C)C)N1CCCCc1ccccc1` gave TDP1 cell CPT 5.2µM*, ClpP mod 1% and TDP1 cell noCPT 2.6µM*.
For CNC(=O)c1c(NC(=O)CS(=O)(=O)c2ccc(Cl)cc2)sc(C)c1C the results were TDP1 block 7%, TDP1 cell CPT 9.2µM*, ClpP mod -1% and TDP1 cell noCPT inconclusive.
NC(=O)c1nsc(C(=O)N(CC(=O)NC2CCCCC2)c2ccc(Cl)cc2)c1N was read as TDP1 block 0%, TDP1 cell CPT inconclusive and TDP1 cell noCPT inconclusive.
`COc1cccc(CNC(=O)Cc2csc(NC(=O)Nc3ccccc3OC)n2)c1` gave TDP1 block 1%, TDP1 cell CPT inconclusive, ClpP mod 3% and TDP1 cell noCPT 21µM*.
`O=C(Nc1ccc(F)cc1)C1CCN(S(=O)(=O)c2ccc3c(c2)CCCN3C(=O)C2CCC2)CC1` gave TDP1 block 2%, TDP1 cell CPT 18µM*, ClpP mod 2% and TDP1 cell noCPT 8.2µM*.
`Cc1ccc(CSc2ncnc3c2cnn3-c2ccc(C)cc2)cc1` gave TDP1 block 1%, TDP1 cell CPT -24%, ClpP mod -17% and TDP1 cell noCPT -24%.
Screening CCOC(=O)c1cc(-c2ccncc2)nc2c1c(C)nn2-c1ccccn1 returned TDP1 block 0%, TDP1 cell CPT inconclusive, ClpP mod -10% and TDP1 cell noCPT 16µM*.
For CCC1CCCCN1Cc1nc2c(c(=O)n(C)c(=O)n2C)n1Cc1c(F)cccc1Cl (stereo not drawn) the results were TDP1 block 2%, TDP1 cell CPT inconclusive, ClpP mod -1% and TDP1 cell noCPT inconclusive.
Screening CCOC(=O)c1cccc(NC(=O)c2cc3ccccc3o2)c1 returned TDP1 cell CPT 8.2µM*, ClpP mod -6% and TDP1 cell noCPT inconclusive.
Screening COc1ccc(NC(=O)CCCS(=O)(=O)c2nc(-c3ccccc3OC)cc(C(F)(F)F)n2)c(OC)c1 returned TDP1 block 6%, TDP1 cell CPT -10%, ClpP mod -6% and TDP1 cell noCPT -20%.
`COc1ccc(N2C(=O)CC(Sc3n[nH]c(-c4ccccc4)n3)C2=O)cc1` (stereo not drawn) gave TDP1 block 10%, TDP1 cell CPT 0.46µM*, ClpP mod 0% and TDP1 cell noCPT 1.2µM*.
For COC(=O)C1CC1[C@H](NC(=O)c1cccnc1)c1ccccc1 (stereo partly drawn) the results were TDP1 block 9%.
COc1cc2c(cc1NC(=O)COC(=O)CNS(=O)(=O)c1ccc(C)cc1)oc1ccccc12 was read as TDP1 block 4%, TDP1 cell CPT -11%, ClpP mod inconclusive and TDP1 cell noCPT -26%.
CC(C)n1nc(C(=O)Oc2ccc(Cl)cc2)c2ccccc2c1=O was read as TDP1 block 5%, TDP1 cell CPT -14%, ClpP mod 18µM* and TDP1 cell noCPT -23%.
COc1ccc(NC(=O)c2cc(Cl)ccc2Cl)c([N+](=O)[O-])c1 was read as TDP1 block 2%, TDP1 cell CPT -3%, ClpP mod 28µM* and TDP1 cell noCPT inconclusive.
For CCn1c(-c2ccccc2F)nc2cc(C(=O)N3CCNC(=O)C3CC(=O)OC)cc(NC(C)=O)c21 (stereo not drawn) the results were TDP1 cell CPT -3%[9.04 µM] and TDP1 cell noCPT 1%.
COc1ccc(C2C(=O)N(C3CCCCCC3)CC(=O)N2Cc2ccc(C)cc2)cc1OC (stereo not drawn) was read as TDP1 block 5%, TDP1 cell CPT 23µM*, ClpP mod 0% and TDP1 cell noCPT 23µM*.
CCN1C(=O)C(Cc2nc3ccccc3c(=O)n2C)c2cc(C)ccc21 (stereo not drawn) was read as TDP1 block -1%, TDP1 cell CPT inconclusive, ClpP mod 0% and TDP1 cell noCPT 26µM*.
Screening Cc1ccc2c(c1)CN(CCNC(=O)c1n[nH]c3c1CCCC3)CC(C)O2 (stereo not drawn) returned TDP1 cell CPT inconclusive and TDP1 cell noCPT -13%.
CCC(Sc1nnc2c3ccccc3n(CC)c2n1)C(=O)Nc1nnc(C(C)C)s1 (stereo not drawn) was read as TDP1 block -1%, TDP1 cell CPT inconclusive, ClpP mod 0% and TDP1 cell noCPT inconclusive.
`COc1cc(NC(=O)c2ccc(-c3ccnn3C)c3ccoc23)cc(OC)c1OC` gave TDP1 cell CPT inconclusive, ClpP mod inconclusive and TDP1 cell noCPT 21µM*.
Clc1ccc(Cc2ccccn2)cc1 was read as TDP1 block -5%, TDP1 cell CPT -10%, ClpP mod -10% and TDP1 cell noCPT 4%.
For O=C(c1ccc(CN2CCc3ccccc3C2)cc1)N1CCN(c2ccccc2)CC1 the results were TDP1 block 0%, TDP1 cell CPT 13µM*, ClpP mod 32µM* and TDP1 cell noCPT inconclusive.
CCc1ccc(NC(=O)c2cc(S(=O)(=O)N3CCCC3)c[nH]2)cc1 was read as TDP1 cell CPT inconclusive, ClpP mod 0% and TDP1 cell noCPT 23µM*.
`OC[C@H]1O[C@@H](O[C@@H]2[C@@H](CO)O[C@](O)(CO)[C@H]2O)[C@H](O)[C@@H](O)[C@H]1O` gave TDP1 block 7%, TDP1 cell CPT -11% and TDP1 cell noCPT -7%.
